In PubChem BioAssay (NCATS) one finds Potency, outcome and activity, negative = cell killing data, which are given here for 13 compounds.

Assay [1] concerns MCC-26. Briefly: qHTS assay to identify novel small-molecules to repurpose for Merkel cell carcinoma treatment (AID 1296009). Further: nearly all actives have a fitted effect of over 60% in size. The note with it: MCC and control cell lines, CellTiter-Glo viability, 72 h; series mostly up to 46 µM. The procedure, abridged:
(§1)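 Cell viability, measured as CellTiter-Glo luminescence, was normalized between DMSO and no-cell wells. The cells had been exposed to 8- or 11-point compound dilutions for 72 hr at 37 degree celsius.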
(In general: qHTS replaces the single test concentration by a dilution series.)

In assay [2] the test system is NIH3T3. Described as above. The note with it: MCC and control cell lines, CellTiter-Glo viability, 72 h; at 44.8 µM (top of the series) unless noted. The procedure, abridged:
as §1
In general terms: Cellular ATP, detected with luciferase, serves as a proxy for viable cell number.

Assay [3] has as its system MKL-1. Described as above. The note with it: MCC and control cell lines, CellTiter-Glo viability, 72 h; series mostly up to 46 µM. In a few lines: as §1
Assay [4] deals with MKL-2. Described as above. The note with it: MCC and control cell lines, CellTiter-Glo viability, 72 h; series mostly up to 46 µM. The procedure, abridged: as §1
Assay [5] concerns UISO. The description is as above. Conditions: MCC and control cell lines, CellTiter-Glo viability, 72 h; series mostly up to 46 µM. In a few lines: as §1
The subject of assay [6] is WaGa. The assay is described as above. Conditions: MCC and control cell lines, CellTiter-Glo viability, 72 h; series mostly up to 46 µM. In a few lines:
as §1

The subject of assay [7] is C33A. Briefly: Primary qHTS to identify gynecologic anti-cancer compounds using libraries of approved drugs and bioactive compounds (AID 1345084). Further: nearly all actives have a fitted effect of over 55% in size. Conditions: Gynecologic cancer cell panel viability, ATPlite luminescence, 48 h; series mostly up to 57.5 µM. The procedure, abridged: (§2)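 Measured: luminescence after ATPlite addition (15 min, RT). Exposure: 48 h, 37 C, 5% CO2.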

Assay [8] relates to CAOV3. The description is as above. Conditions: Gynecologic cancer cell panel viability, ATPlite luminescence, 48 h; series mostly up to 57.5 µM. The procedure, abridged: as §2
Assay [9] has as its system CASKI. The assay is described as above. The note with it: Gynecologic cancer cell panel viability, ATPlite luminescence, 48 h; series mostly up to 57.5 µM. The procedure, abridged:
as §2

The test system of assay [10] is Es-2. Described as above. Conditions: Gynecologic cancer cell panel viability, ATPlite luminescence, 48 h; series mostly up to 57.5 µM. In a few lines: as §2
In assay [11] the test system is HeLa. The description is as above. Conditions: Gynecologic cancer cell panel viability, ATPlite luminescence, 48 h; series mostly up to 57.5 µM. In a few lines:
as §2

Assay [12] relates to Hek293T. Described as above. The note with it: Gynecologic cancer cell panel viability, ATPlite luminescence, 48 h, control line for the selectivity index; series mostly up to 57.5 µM. In a few lines:
as §2

Assay [13] has as its system JEG-3. The description is as above. Conditions: Gynecologic cancer cell panel viability, ATPlite luminescence, 48 h; series mostly up to 57.5 µM. The procedure, abridged:
as §2

Assay [14] concerns OV90. Described as above. Conditions: Gynecologic cancer cell panel viability, ATPlite luminescence, 48 h; series mostly up to 57.5 µM. The procedure, abridged:
as §2

Assay [15] concerns PA-1. The description is as above. The note with it: Gynecologic cancer cell panel viability, ATPlite luminescence, 48 h; series mostly up to 57.5 µM. In a few lines:
as §2

Assay [16] concerns SKOV3. The assay is described as above. The note with it: Gynecologic cancer cell panel viability, ATPlite luminescence, 48 h; series mostly up to 57.5 µM. In a few lines:
as §2

For assay [17], the system named is Tov-21-G. The description is as above. The note with it: Gynecologic cancer cell panel viability, ATPlite luminescence, 48 h; series mostly up to 57.5 µM. In a few lines: as §2
The test system of assay [18] is Tov112D. Described as above. The note with it: Gynecologic cancer cell panel viability, ATPlite luminescence, 48 h; series mostly up to 57.5 µM. The procedure, abridged: as §2
Assay [19] is described as follows: Drug repurposing screens with cells derived from glioblastoma tumor samples (AID 1345199). Further: nearly all actives have a fitted effect of over 40% in size. Conditions: GBM patient neurospheres viability, ATP luminescence, 48 h. The procedure, abridged: (§3)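 Primary testing used CD133+ neurospheres from four GBM patients, seven concentrations, 48 h exposure and ATP-based viability; confirmation added three slower-growing patient lines.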

For assay [20], the system named is astro. The description is as above. The note with it: viability, ATP luminescence, 48 h; series mostly up to 45.9 µM. The procedure, abridged:
as §3

Setting [21] is: at 45.9 µM (top of the series), tumour line B.
Where [22] appears, read: at 45.9 µM (top of the series), tumour line D.
Setting [23] is: at 46.1 µM (top of the series), tumour line C.
The mark [24] stands for this setting: at 20 µM (top of the series), tumour line C.
The mark [25] stands for this setting: at 21.2 µM (top of the series), tumour line B.
[26] abbreviates: at 21.2 µM (top of the series), tumour line D.
Where [27] appears, read: at 21.3 µM (top of the series), tumour line A.

Values joined by “and” are separate entries in the source; they are usually repeats but may differ in a detail not shown here. Equal entries are not always repeated. Inconclusive results are not listed. Values without a mark were called inactive. Active and inactive are the calls of the source. The call rests on the fitted dose curve; in most records, active means well fitted curve in the direction sought with a large enough effect; inconclusive means small, poorly fitted or top-dose-only effect, or another doubt; inactive means no such curve, though single readings can be large; an effect the other way counts as inactive or inconclusive.
On the % scale 0 is the no-effect control and ±100 the full control effect; potency means the concentration at half of the fitted maximal effect.

For `Cc1ccc(S(=O)(=O)N[C@@H](Cc2ccccc2)C(=O)CCl)cc1`, the Potency result in assay [1] is “inactive”. In assay [2], the compound was called inactive.
Consider `CCCN[C@H]1CCc2nc(N)sc2C1`, for which the Potency result in assay [3], in assay [4], in assay [5], in assay [6], in assay [7] and in assay [8] was “inactive” throughout. For the same compound, the Potency entry in assay [9], in assay [10], in assay [11], in assay [12], in assay [13] and in assay [14] was “inactive” each time. Further, the Potency entry in [15], in assay [16], in [17], in [18] and in assay [20] was “inactive” in each case. Moreover, the activity, negative = cell killing in [19] (setting [21]) is 3.81%; in assay [19] (setting [22]), 9.12%; in assay [19] (at 46 µM (top of the series), tumour line A), -26.8%; in [19] (setting [23]) it was -13%.
Take `CC(N)C12CC3CC(CC(C3)C1)C2` (stereo unspecified): the Potency entry in assay [3], in assay [4], in assay [5], in assay [6], in [7] and in assay [8] was “inactive” in each case. Besides, the Potency entry in assay [9], in [10], in [12], in assay [13], in assay [15] and in assay [16] was “inactive” throughout. The Potency entry in [17], in assay [18] and in assay [20] was “inactive” throughout. The compound was classed as inactive in assay [2]. The activity, negative = cell killing is -2.45% in [19] (setting [21]), -5.43% in assay [19] (setting [22]) and 5.06% in assay [19] (setting [23]).
For `NNC(=O)c1ccncc1`, the Potency entry in [1], in assay [3], in assay [5], in assay [6], in [7] and in assay [8] was “inactive” throughout. Moreover, the Potency entry in assay [9], in assay [10], in assay [12], in assay [13], in [14] and in assay [15] was “inactive” in each case. In addition, the Potency result in [16], in [17], in [18] and in assay [20] was “inactive” throughout. Moreover, the activity, negative = cell killing is -4.35% in assay [19] (setting [21]), -4.61% in assay [19] (setting [22]) and -1.87% in assay [19] (setting [23]).
Consider `OCc1ccc(-c2nn(Cc3ccccc3)c3ccccc23)o1`, for which, in assay [1], the Potency entry was “inactive”. The figures for the Potency in assay [4] and in assay [5] were 18.7 µM (active) and 11.8 µM (active), respectively.
With `CCOC(=O)[C@H](CCc1ccccc1)N[C@H]1CCc2ccccc2N(CC(=O)O)C1=O`, the Potency result in assay [1], in assay [3], in assay [5], in [6], in assay [9] and in assay [10] was “inactive” throughout. In addition, the Potency entry in assay [12], in assay [13], in assay [14], in [15], in assay [17] and in [18] was “inactive” throughout.
For the compound `Oc1c(Cl)cc(Cl)c2cccnc12`, the Potency entry in assay [1], in [9] and in assay [11] was “inactive” throughout. The Potency in [3] was 5.31 µM (active); in assay [4], 3.76 µM (active); in [5], 13.3 µM (active); in assay [6] it was 11.9 µM (active); in assay [10], 20 µM (active); in assay [15], 12.6 µM (active). The Potency was 28.2 µM (active) in [17], 15.8 µM (active) in assay [19] (tumour line A) and 8.91 µM (active) in [19] (tumour line B). Further, in [19] (setting [23]), the activity, negative = cell killing was -48.9%.
For `COc1c(N2CCNC(C)C2)c(F)cc2c(=O)c(C(=O)O)cn(C3CC3)c12` (stereo unspecified), the Potency entry in assay [3], in assay [4], in [5], in assay [6], in [7] and in assay [8] was “inactive” each time. Also, the Potency result in assay [9], in [10], in [12], in [13], in [14] and in assay [15] was “inactive” each time. Moreover, the Potency entry in assay [17], in assay [18] and in assay [20] was “inactive” in each case. The outcome in assay [2] was inactive. The values for the activity, negative = cell killing in [19] (setting [21]), in [19] (setting [22]) and in assay [19] (setting [23]) were -10.7%, -20.8% and 14.5%, respectively.
Take `COc1ccc(-c2ccc3cc(C(=O)O)ccc3c2)cc1C12CC3CC(CC(C3)C1)C2`: the Potency result in assay [3], in assay [4], in assay [5], in assay [6], in [7] and in [8] was “inactive” in each case. For the same compound, the Potency entry in assay [9], in assay [10], in assay [12], in [13], in [14] and in assay [15] was “inactive” throughout. Moreover, the Potency result in assay [16], in [17], in assay [18] and in assay [20] was “inactive” in each case. The result in assay [2] was inactive.
Turning to `CCOC(=O)c1ccc(OC(=O)CCCCCN=C(N)N)cc1`, the Potency result in assay [3], in assay [4], in assay [5], in [6], in assay [7] and in [8] was “inactive” in each case. The Potency result in assay [9], in [10], in assay [12], in assay [13], in assay [14] and in assay [15] was “inactive” each time. For the same compound, the Potency result in assay [16], in assay [17], in assay [18] and in assay [20] was “inactive” in each case. In assay [2], the compound was classed as inactive. The activity, negative = cell killing is -4.52% in assay [19] (setting [24]), -7.17% in assay [19] (setting [25]), -2.23% in assay [19] (setting [26]) and -25.1% in [19] (setting [27]).
Regarding `Cn1c(=O)c2c(ncn2CC(O)CO)n(C)c1=O` (stereo unspecified), the Potency entry in assay [3], in assay [4], in assay [5], in assay [6], in [7] and in assay [8] was “inactive” each time. The Potency entry in assay [9], in assay [10], in assay [11], in assay [12], in assay [13] and in assay [14] was “inactive” throughout. Besides, the Potency entry in [15], in [16], in assay [17], in assay [18] and in assay [20] was “inactive” in each case. Besides, the activity, negative = cell killing in assay [19] (setting [24]) is 1.09%; in [19] (setting [25]), 1.11%; in assay [19] (setting [26]), 1.54%; in assay [19] (setting [27]), 3.02%.
With `CCCCc1oc2ccc(NS(C)(=O)=O)cc2c1C(=O)c1ccc(OCCCN(CCCC)CCCC)cc1`, the Potency result in assay [1], in [11] and in assay [13] was “inactive” throughout. The Potency in assay [4] was 13.2 µM (active) and 4.73 µM (active); in assay [20], 20 µM (active).
Turning to `CCC(=O)O[C@]1(C(=O)CCl)[C@@H](C)C[C@H]2[C@@H]3CCC4=CC(=O)C=C[C@]4(C)[C@@]3(F)[C@@H](O)C[C@@]21C`, the Potency entry in assay [3], in assay [4], in [5], in assay [6], in assay [7] and in assay [8] was “inactive” throughout. The Potency result in assay [9], in [10], in assay [12], in [13], in [14] and in assay [15] was “inactive” in each case. For the same compound, the Potency result in assay [17], in assay [18] and in assay [20] was “inactive” in each case. Besides, the compound was called inactive in assay [2]. Besides, the activity, negative = cell killing in [19] (setting [21]) was -2.08%; in assay [19] (setting [22]) it was 0.817%; in assay [19] (setting [23]), 10.1%.
